# Mtb FBA inh: Mtb FBA enzyme inhibitors, primary screen, biochemical, fluorescence, strain H37Rv; inhibition, % at 1 µM; Fructose-bisphosphate aldolase (Mycobacterium tuberculosis (strain ATCC 25618 / H37Rv)), …; hit rate 2.3% among 360,000; purified M. tuberculosis FBA, fluorescence read-out; in the data active means inhibition above about 27%;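 further: 0% = vehicle and 100% = reference inhibitor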
# Target sequence (P9WQA3 whole entry, looked up): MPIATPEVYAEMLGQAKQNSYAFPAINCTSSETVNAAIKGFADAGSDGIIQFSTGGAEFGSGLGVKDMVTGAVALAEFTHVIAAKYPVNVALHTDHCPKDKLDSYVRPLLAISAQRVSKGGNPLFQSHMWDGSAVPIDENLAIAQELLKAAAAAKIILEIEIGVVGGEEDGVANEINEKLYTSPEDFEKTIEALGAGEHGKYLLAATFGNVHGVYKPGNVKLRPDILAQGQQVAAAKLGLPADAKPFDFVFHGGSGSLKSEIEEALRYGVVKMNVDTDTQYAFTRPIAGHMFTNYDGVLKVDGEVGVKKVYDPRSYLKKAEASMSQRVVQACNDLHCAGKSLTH
# Mtb UGM inh: M. tuberculosis UGM enzyme inhibitors, primary screen, biochemical, fluorescence polarization, single point | UDP-galactopyranose mutase (Mycobacterium tuberculosis (strain ATCC 25618 / H37Rv)), … | purified UGM, fluorescence polarization probe displacement | inhibition, % at 10 µM | hit rate 0.06% among 320,000; in the data active means inhibition above about 10%, passing the limit was not always enough
# GDH-TPI counter: GDH-TPI coupling enzyme inhibitors, primary screen, artefact control for M. tuberculosis FBA inhibitor project, biochemical, absorbance, full deck | inhibition, % at 4.8 µM | hit rate 1.2% among 360,000 | GDH-TPI coupled enzyme counterscreen, NADH absorbance; in the data active means inhibition above about 30%;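 further: 0% = DMSO wells and 100% = wells lacking the enzyme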
# FadD28 binding: inhibitors of FadD28 bisubstrate probe binding, primary screen, biochemical, fluorescence polarization, single point; AID 588549, 2011; inhibition, % at 12.5 µM; hit rate 0.22% among 360,000; in the data active means inhibition above about 8.5%, passing the limit was not always enough
# Rv3671c inh: Rv3671c serine protease inhibitors, primary screen, biochemical, fluorescence polarization, M. tuberculosis H37Rv; P9WHR9; inhibition, % at 5.96 µM; hit rate 0.048% among 320,000; in the data active means inhibition above about 38%;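 further: extracellular domain of Rv3671c used as enzyme; 0% = enzyme with DMSO and 100% = no enzyme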
# Mtb hypoxia rep: PubChem AID 1159583; M. tuberculosis hypoxia-regulated fluorescent reporter, fluorescence; fluorescence inhibition, % (concentration not given with the values); hit rate 0.1% among 300,000; in the data active means fluorescence inhibition mostly above about 23%, no sharp cut-off; inactive means mostly below about 17%
# Active calls of the source: *; . = no result given; + = active, no number. An excerpt weighted towards active compounds, which were near 3.5% of everything screened.
SMILES,Mtb FBA inh,Mtb UGM inh,GDH-TPI counter,FadD28 binding,Rv3671c inh,Mtb hypoxia rep
Cn1cnnc1SC/C(O)=C(\C#N)c1nc2ccccc2[nH]1,-1,2,28,0,2,-11
CC(=O)Nc1sc(N/N=C/c2ccc(O)cc2)nc1-c1ccc(C)cc1,5,2,35*,0,4,.
COc1cc(OC)c(C(=O)C=Cc2ccc(OC)c(OC)c2)c(OC)c1,0,.,35*,-2,.,0
Cc1ccc(NC(=O)C(C)SCc2nc3sc4c(c3c(=O)[nH]2)CCCC4)nc1 (stereo not given),10,1,6,0,-9,1
Clc1ccc2c(SCC3CO3)c3ccccc3nc2c1 (stereo not given),122*,.,15,-2,.,.
CCn1c(=O)c(-c2ccccc2)c(O)c2ccccc21,19,0,-5,2,3,-6
CN(C)c1ccc(/C=N/NC(=O)c2ccc(Cl)cc2)cc1,1,-4,31*,2,6,.
Cc1nn(Cc2ccccc2Cl)c(C)c1NC(=O)c1nc2ncccn2n1,0,2,37*,-5,-1,4
COc1ccc(C=Cc2nc(-c3ccccc3O)n(-c3ccccc3)n2)cc1,.,.,.,.,.,5
COC(=O)c1nnn(-c2ccc(Cl)c(Cl)c2)c1C(=O)OC,-1,-1,9,-1,5,-9
O=C(CSc1ccc(Cl)cc1)Nc1ccc(C2SCCS2)cc1,-1,-4,1,0,5,-4
COc1ccc(CCNC(=O)Nc2ccc3c(c2)c(=O)n(C)n3CC=C(C)C)cc1OC,148*,.,3,0,.,.
CC(=O)c1ccc(N2CCN(S(=O)(=O)c3ccc4c(c3)C(Cl)(Cl)C(=O)N4)CC2)cc1,0,.,32*,-2,.,.
CC1CN(C2CCCCC2)C(=O)C1CC(=O)NCc1ccccc1 (stereo not given),.,.,.,.,.,5
O=C1OC(c2ccc(Cl)cc2)=N/C1=C\N1CC2CC(C1)c1cccc(=O)n1C2 (stereo not given),2,1,60*,0,4,5
O=C(c1ccc(Cl)cc1)N1CCC2(CC1)OCCO2,2,0,-1,2,4,-7
O=C(NCCN1C(=O)S/C(=C\c2ccc(OC(F)F)cc2)C1=O)C1=COCCO1,4,-1,41*,0,3,5
COc1cc(C=NNC(=O)Nc2ccccc2)ccc1OC(C)=O,.,.,.,.,.,4
CC(=O)Nc1ccc(NC(=O)C(C)OC(=O)c2ccc(S(=O)(=O)N3CCCCC3)cc2)cc1 (stereo not given),1,-3,8,-3,-35,17
CCCCC1COCCS(=O)(=O)N1Cc1cccc(F)c1 (stereo not given),.,.,.,.,.,12
COc1ccccc1N1CCN(C2CCCN(S(=O)(=O)c3ccccc3)C2)CC1 (stereo not given),163*,1,10,-1,-1,-10
CNC(=O)C1CC1C(NC(=O)OCc1ccccc1)c1ccccc1 (stereo not given),.,.,.,.,.,20
CCOC(=O)CC(=O)CSc1nc(C)cc(C)c1C#N,17,3,6,-3,3,-8
COC(=O)c1sccc1-c1ccc(C(=O)Nc2cccnc2)o1,1,-1,34*,-3,-13,4
Cc1ccc(C2C(C#N)=C3N=C(N)c4ccccc4N3C3=C2C(=O)CCC3)cc1 (stereo not given),-3,0,31*,0,12,-7
SMILES,Mtb FBA inh,Mtb UGM inh,GDH-TPI counter,FadD28 binding,Rv3671c inh,Mtb hypoxia rep
CCOC(=O)C1C2COc3ccc(C)cc3C2N2C(=O)c3cc(C)ccc3NC(=O)[C@@]12C (stereo not given in full),.,.,.,.,.,8
COc1c(/C=C2\SC(=Nc3ccccc3Cl)NC2=O)cccc1[N+](=O)[O-],-2,2,14,-3,-14,2
COc1ccc(C(C)=NNC(=O)CNC(=O)COc2ccccc2)c(OC)c1,.,.,.,.,.,-3
CC(C)OC(=O)C(C)Nc1n[nH]c(=S)[nH]c1=O (stereo not given),6,.,9,1,.,9
O=C(COC(=O)c1cc(-c2ccc(Cl)s2)nc2ccccc12)NCc1ccco1,16,0,3,-10,-24,.
COC(=O)C1=C(C(=O)OC)C2N(C)c3ccc(OC)cc3[C@@]23CC(C(=O)OC)N(C(=O)c2ccco2)C3=N1 (stereo not given in full),.,.,.,.,.,23
Fc1cccc(C=NNc2ccc(Cl)nn2)c1,.,.,.,.,.,-2
CC1(C)CCc2cc(-c3ccnc(=S)[nH]3)ccc2O1,4,0,29,0,-4,10
COc1ccc(C(=O)N/N=C/c2ccc(OC)c(COc3ccccc3)c2)cc1,4,2,37*,-2,-13,.
CC(=O)c1cc2c(C)cc(=O)oc2cc1O,9,-1,17,-3,-8,-16
CC(=O)Nc1ccc(/C(C)=N/NC(=O)c2ccc(COc3ccccc3Cl)o2)cc1,3,2,31*,-2,-3,.
CCC(=O)N1N=C(c2ccc(NS(=O)(=O)CC)cc2)CC1c1ccc(C)cc1 (stereo not given),+,-2,5,-2,-4,-7
Cc1cc(=O)oc2cc(NS(=O)(=O)c3ccccc3)ccc12,.,-1,37*,-1,-3,-2
Cc1ccc(NC(=O)CC2(CC(=O)O)CCCC2)cc1,-1,2,-6,0,4,13
O=c1c(Cl)c(NN=Cc2ccc(Cl)cc2)cnn1-c1ccccc1,.,.,.,.,.,-8
O=C(N/N=C/c1c[nH]c2ccccc12)c1cc(-c2ccc(-c3ccccc3)cc2)n[nH]1,3,-1,13,-3,-83,.
COc1ccc(NC(=O)COc2ccc(C=NO)cc2OC)cc1,.,.,.,.,.,7
CSc1ccc(/C=N/NC(=O)c2ccc(O)cc2)cc1,8,1,55*,0,-5,.
COc1ccc(-c2cc(C(=O)N3CCCC3)c3ccccc3n2)cc1,148*,0,14,0,4,10
NC1=NC(=O)/C(=C\c2ccc(O)c([N+](=O)[O-])c2)S1,-13,2,24,-3,0,56*
CCCCn1c(=NC(=O)c2cccnc2)c(C#N)cc2c(=O)n3cccc(C)c3nc21,194*,2,6,-1,4,-7
O=C(N/N=C/C=C/c1ccco1)/C(=C/c1ccccc1)NC(=O)c1ccccc1,0,0,37*,-4,4,.
CCC(C)Nc1nc(N)c([N+](=O)[O-])c(Nc2ccccc2OC)n1 (stereo not given),2,2,39*,-2,-9,.
CS(=O)(=O)Nc1ccc(-c2cn3cccnc3n2)cc1,115*,-2,16,1,3,11
CS(=O)(=O)Nc1ccc(C2=NN(S(=O)(=O)c3ccccc3)C(c3cccs3)C2)cc1 (stereo not given),-4,2,6,4,-9,-11
Cc1cc(S(=O)(=O)Nc2ccccc2C(=O)O)ccc1Cl,6,-1,5,-5,4,9
COc1ccc(N2C(=O)CS/C2=N\C(=S)Nc2ccccc2)cc1,0,-1,37*,0,-11,.
CCCCCCc1nc2ccccc2c(=O)n1N,136*,-1,14,-2,-10,.

# Source: PubChem BioAssay
